This is a sample that favours compounds with a hit; in the whole collection about 11% have one here.
HPGD block: inhibitors of human 15-hydroxyprostaglandin dehydrogenase (HPGD). P15428. purified HPGD, NADH fluorescence kinetic, PGE2 substrate. Potency, µM, usual class: inhibitors. 150,000 tested, 4.3% active. AID 894
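NADH formation kinetics: reaction with 30 uM PGE2 and 1 mM NAD+ (final), 20 nM enzyme, Tris-HCl pH 8 with Tween 20, after 15 min compound preincubation at room temperature. Fluorescence change, last versus first of five reads.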
PNC assembly inh: blocks assembly of the perinucleolar compartment; PC3M PTB-GFP, PNC prevalence imaging, 16 h; stronger effect = lower value; activity change (PNC), negative = inhibition, % at 10 µM; 140,000 tested, 3.1% active; AID 2417;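 active = readout at or below -70, meaning at least 70% loss of cells showing the perinucleolar compartment, a nuclear body marking cancer cells; inconclusive = readout between -30 and a set limit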
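Compounds are pinned in duplicate onto adhered PC3M cells stably expressing GFP-tagged PTB and incubated 16 h at 37 C. Cells are then fixed, nuclei stained with Hoechst, and PNC-positive cells counted.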
IMPase Li cell: IMPase inhibition in cells with lithium potentiation; CHO-M1 cells, IP1 TR-FRET (IP-One), carbachol + lithium; Potency, µM (top dose mostly 59.4 µM), most hits filed as inhibitors; 210,000 tested, 0.35% active; AID 1457; active = well fitted curve in the direction sought with a large enough effect; inconclusive = small, poorly fitted or top-dose-only effect, or another doubt; inactive = no such curve, though single readings can be large; an effect the other way counts as inactive or inconclusive;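 also: IP1 builds up when IMPase is blocked and the TR-FRET signal falls; nearly all actives have a fitted effect of over 50% in size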
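CHO-M1, 2000 cells/well, 16–30 h culture; cpd + low Li+, 30 min 37C; lysis with d2-IP1/Eu-anti-IP1 Ab, 10 min RT; TR-FRET 665/620 ratio and 620 channel; AC50 via Hill.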
12-hLO inh: inhibitors of human 12-lipoxygenase (ALOX12); P18054; purified 12-hLO, xylenol orange hydroperoxide absorbance; Potency, µM (top dose mostly 57.1 µM), actives largely listed as inhibitors; 150,000 tested, 0.12% active; active = well fitted curve in the direction sought with a large enough effect; inconclusive = small, poorly fitted or top-dose-only effect, or another doubt; inactive = no such curve, though single readings can be large; an effect the other way counts as inactive or inconclusive; also: nearly all actives have a fitted effect of over 55% in size
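Xylenol orange chromogenic assay: hydroperoxide from 12hLO oxidises Fe(II), giving red-shifted Fe(III)-XO absorbance. Conditions: 150 nM enzyme, 40 uM arachidonic acid, 25 mM Hepes pH 7.0, 0.01% Triton X-100, 30 min, room temperature.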
IMPase cell inh: cell-permeable inhibitors of inositol monophosphatase (IMPase); P97697; inhibition (IP1 accumulation), % at 46.1 µM; 120,000 tested, under 10 active; CHO-M1 cells, IP1 accumulation, HTRF TR-FRET ratio; active = well fitted curve in the direction sought with a large enough effect in the signal ratio, not every such curve was filed as active; inconclusive = small, poorly fitted or top-dose-only effect, or a change in a side signal; inactive = no such curve, though single readings can be large or run the other way; the % refers to the signal ratio;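 also: cells stimulated with carbachol in lithium chloride buffer; higher means more IMPase inhibition seen as more IP1 and lower FRET ratio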
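The IP-One HTRF competitive assay in carbachol-stimulated CHO-M1 cells quantifies cellular IP1. Compounds spanned up to 46 uM final, and activity is expressed as AC50 from concentration-response fits of the ratio and donor data.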
ALDH1A1 inh: inhibitors of human aldehyde dehydrogenase 1A1. Purified ALDH1A1, NADH fluorescence, propionaldehyde substrate. 220,000 tested, 7.3% active. AID 1030. Potency, µM (doses to about 75.3 µM), most hits filed as inhibitors. P00352
Target sequence (P00352 whole entry, looked up): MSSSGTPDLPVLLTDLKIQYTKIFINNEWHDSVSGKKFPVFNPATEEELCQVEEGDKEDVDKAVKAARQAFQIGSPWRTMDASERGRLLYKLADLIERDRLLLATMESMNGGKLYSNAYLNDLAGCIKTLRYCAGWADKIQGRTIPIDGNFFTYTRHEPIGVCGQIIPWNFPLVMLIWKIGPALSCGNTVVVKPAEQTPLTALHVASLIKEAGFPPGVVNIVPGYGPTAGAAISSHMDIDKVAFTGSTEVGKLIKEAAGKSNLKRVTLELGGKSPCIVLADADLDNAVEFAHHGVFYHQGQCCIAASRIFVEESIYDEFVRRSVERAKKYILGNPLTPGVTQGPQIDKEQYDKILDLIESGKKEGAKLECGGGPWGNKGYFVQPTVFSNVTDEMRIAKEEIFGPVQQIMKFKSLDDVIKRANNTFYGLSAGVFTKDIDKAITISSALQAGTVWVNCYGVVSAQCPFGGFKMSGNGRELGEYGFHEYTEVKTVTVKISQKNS
A number is an active result; i = inactive; ? = inconclusive; nt = no result given; [ ] = another dose, or the depositor's remark. Unless noted, calls follow the shape of the dose curve; as a rule, active = well fitted inhibition curve with a large enough effect (not every such curve was filed as active); inconclusive = small, poorly fitted or top-dose-only effect, or another doubt; inactive = no such curve, though single readings can be large or run the other way.

SMILES	HPGD block	PNC assembly inh	IMPase Li cell	12-hLO inh	IMPase cell inh	ALDH1A1 inh
Cc1cccc(NC(=S)N2CCCN(c3ncccc3[N+](=O)[O-])CC2)c1	nt	nt	nt	nt	nt	14µM
O=C(O)C1(O)C[C@H](O)C(O)[C@@H](O)C1 (some centres not stated)	i	nt	i	i	i	i
CC(C)[C@@H](CC(=O)N[C@@H]1CCNC[C@H]1C(=O)N[C@H](CC(=O)N[C@@H](CCC(=O)O)CC(=O)O)Cc1c[nH]c2ccccc12)NC(=O)C[C@H](Cc1ccccc1)NC(=O)[C@@H]1CCCC[C@H]1N	i	nt	i	i	nt	i
CCOC(=O)c1ccc2[nH]cc(C(C)=O)c(=O)c2c1	?	i	i	i	i	?
O=C(Cn1nc(C(F)F)cc1C(F)F)NNC(=S)Nc1ccc(F)cc1	i	i	i	i	i	i
O=C(CSc1nnc(-c2ccco2)c(-c2ccco2)n1)Nc1ccccc1	25µM	i	i	?	i	2µM
CCCCNC(=O)C(c1ccc(OCC(=O)OC)c(C(=O)OC)c1)N(CCc1ccccc1)C(=O)CCCCCN1C(=O)NC(c2ccc(-c3ccccc3)cc2)C(C(=O)OCc2ccccc2)=C1C (configuration not stated)	i	nt	i	i	nt	i
COc1ccc(CCN2C(=O)CC(NCCc3ccc(S(N)(=O)=O)cc3)C2=O)cc1OC (configuration not stated)	i	i	i	i	i	10µM
Cc1csc(NC(=O)c2cc3c(s2)CCC3)n1	7.9µM	i	i	i	i	?
Cn1c(=O)[nH]c(=O)c2c1nc(SCCN1CCCCC1)n2Cc1ccccc1	25µM	?	i	i	i	?
CCc1ccc(OCC(=O)N/N=C(\C)c2ccc(-n3ccnc3)cc2)cc1	nt	i	nt	i	i	i
CC1CC(C)(C)NCc2ccccc21 (configuration not stated)	nt	i	nt	i	?	0.56µM
Cc1ccc2c(=O)c3ccccc3n(CCCN)c2c1C	?	nt	i	i[0.00818 µM]	nt	i
COC(=O)c1cnn(-c2cc(Oc3ccccc3)ncn2)c1N	nt	i	nt	i	i	?
CN(Cc1nc(-c2ccccn2)no1)S(=O)(=O)c1ccc(Cl)cc1	25µM	?	i	i	i	?
CC(=O)c1cccc(NC(=O)C2C(c3ccccc3)C2(Cl)Cl)c1 (configuration not stated)	nt	nt	i	nt	nt	i
CCN(CC)S(=O)(=O)c1cccc(C(=O)N/N=C/c2ccccc2OCC(=O)O)c1	nt	nt	i	nt	nt	i
CC(=O)Nc1ccc(S(=O)(=O)Nc2nc3ccc([N+](=O)[O-])cc3s2)cc1	nt	nt	i	nt	nt	14.1µM
C=CCNC(=O)c1sc(-c2ccccc2)nc1C	nt	nt	i	nt	nt	i
C/C(CC(=O)Nc1cccc(Cl)c1Cl)=N\NC(=O)c1ccccc1C	nt	nt	i	nt	nt	8.9µM
COc1cccc([C@@H]2Oc3ccc(OC)cc3C(=O)[C@H]2OC(=O)NS(=O)(=O)c2ccc(F)cc2)c1	i	nt	i	nt	nt	i
COc1cccc(NC(=O)C2C3CCC4C(CCC32)C4(Cl)Cl)c1 (configuration not stated)	i	?	i	i	nt	7.94µM
C=CCn1c(O)c(N=NC(=S)Nc2ccccc2F)c2ccccc21	nt	nt	i	nt	nt	28.2µM
CCCn1c(-c2ccc(F)cc2)nc2c(NCC(C)(C)CN(C)C)nc(C)nc21	?	nt	i	i	nt	?
COc1cc2[nH]c(=O)n(CCCCCC(=O)NCCc3c[nH]c4ccccc34)c(=O)c2cc1OC	i	i	i	i	i	i
SMILES	HPGD block	PNC assembly inh	IMPase Li cell	12-hLO inh	IMPase cell inh	ALDH1A1 inh
COc1ccc(-n2cnc3cc(NS(=O)(=O)c4ccccc4)ccc32)cc1	11µM	i	i	i	i	?
C/C(CCN1CCCc2nc(C)c(C)cc21)=N\OC[C@@H](C)[C@H](OCc1ccccc1)C(C)C	nt	nt	nt	nt	nt	i[13.5 µM]
CC(=O)Nc1cc(C(C)(C)C)c(O)c(C(C)(C)C)c1	i	?	i	i	i	11µM
COC(=O)C1(O)CC(CC(C)C)=NN1C(=O)c1ccccc1 (configuration not stated)	i	-124.4	i	i	i[1.84 µM]	i
COc1cc(-c2cc(=O)c3c(O)cc(O)cc3o2)ccc1O	nt	nt	i	nt	nt	?
CCc1[nH]c(=O)c(C#N)c2c1CSC(C)(C)C2	?	i	i	i	i	?
CC(C)(C)C(=O)CSc1nc2ncc(Br)cc2[nH]1	nt	-97.8	nt	i	i	?
CC1=NN(c2ccccc2)C(=O)/C1=C/c1c(O)n(-c2ccc(F)c(Cl)c2)[nH]c1=O	i	-116.4	i	i	nt	14.1µM
